Compound activity (PubChem BioAssay)
Mito fusion act = inhibitors of mitochondrial division or activators of mitochondrial fusion | S. cerevisiae fusion-defective mutant growth rescue, CellTiterGlo 48 h | Potency, µM (top dose mostly 46.1 µM), for inactives: top-dose growth rescue (activation), usual class: activators | actives 0.23% (n = 320,000) | AID 485298; active means well fitted activation curve with a large enough effect; inconclusive means small, poorly fitted or top-dose-only effect; inactive means no such curve, though single readings can be large or run the other way; further: potency means the concentration at half of the fitted maximal effect; % of control where 0% means no effect; nearly all actives have a fitted effect of over 45% in size
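Read-out: ATP-based luminescence (CellTiterGlo, 10 min ambient) reporting growth of fusion-defective ts yeast after 48 hours at 37C on glycerol/ethanol YPEG medium in the presence of compound.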
Six1-Eya2 inh = inhibitors of human Six1/Eya2 interaction. actives 0.56% (n = 360,000). activity change, % (no concentration beside the values). AID 651725. Q15475+O00167. AlphaScreen GST-Six1/His-Eya2 binding, biochemical; hits give low values; further: on the % scale 0 is the no-effect control and ±100 the full control effect
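Compounds are tested against tagged Six1 and Eya2 proteins bridged by glutathione donor and nickel acceptor beads; after a one-hour incubation at 37 °C without light, AlphaScreen emission is recorded.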
CtBP-E1A inh = inhibitors of CtBP/E1A interaction. activity change, % (no concentration beside the values). actives 0.49% (n = 340,000). AID 651724. AlphaScreen GST-E1A/His-CtBP binding, 1536-well; hits give low values; further: on the % scale 0 is the no-effect control and ±100 the full control effect
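Homogeneous bead-based format: GST-tagged E1A captured on glutathione donor beads, His-tagged CtBP on nickel acceptor beads; compounds precede bead addition by 2 h at 37 °C.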
uPA generation = blocks generation of uPA at the cell surface; AID 540303; actives 0.31% (n = 330,000); cell surface uPA generation assay, qHTS; Potency, µM (top dose mostly 38.3 µM), inactives show at the top dose activity change, negative = inhibition, usual class: inhibitors; active means well fitted inhibition curve with a large enough effect; inconclusive means small, poorly fitted or top-dose-only effect; inactive means no such curve, though single readings can be large or run the other way; tested in mouse RAW 264.7 cells; further: potency means the concentration at half of the fitted maximal effect; on the % scale 0 is the no-effect control and ±100 the full control effect; nearly all actives have a fitted effect of over 55% in size
MBNL1-CUG inh = MBNL1-poly(CUG) RNA binding inhibition. Q9NR56. TR-FRET MBNL1-His/biotin-(CUG)12 binding, 665/545 ratio. Potency, µM (highest dose often 57.5 µM), for the others: at the highest dose activity change, negative = inhibition, actives largely listed as inhibitors. actives 0.036% (n = 280,000). AID 2675; active means well fitted inhibition curve with a large enough effect in the signal ratio, with a control signal flat, not every such curve was filed as active; inconclusive means small, poorly fitted or top-dose-only effect, or effect the other way, or a change in a side signal; inactive means no such curve, though single readings can be large or run the other way; the % refers to the signal ratio; further: potency means the concentration at half of the fitted maximal effect; on the % scale 0 is the no-effect control and ±100 the full control effect
Target sequence (Q9NR56 whole entry, looked up): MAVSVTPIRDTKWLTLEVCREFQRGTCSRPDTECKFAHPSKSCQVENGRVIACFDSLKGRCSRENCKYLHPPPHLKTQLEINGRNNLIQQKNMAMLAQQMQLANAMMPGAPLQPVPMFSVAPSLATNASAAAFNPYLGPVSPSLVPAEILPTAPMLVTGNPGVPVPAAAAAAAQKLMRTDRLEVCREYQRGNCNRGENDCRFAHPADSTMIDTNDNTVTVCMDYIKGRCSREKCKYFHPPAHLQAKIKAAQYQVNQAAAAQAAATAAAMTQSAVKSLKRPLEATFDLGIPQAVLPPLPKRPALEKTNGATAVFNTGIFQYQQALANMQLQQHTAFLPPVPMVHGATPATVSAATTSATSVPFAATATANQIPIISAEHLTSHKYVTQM
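TR-FRET between His-tagged MBNL1 and biotin-(CUG)12 RNA, detected with Tb anti-His antibody (0.055 ng/ul) and streptavidin-XL665 (5 nM), 60 min at room temperature. Compounds titrated 92 nM to 58 uM; 665/545 nm ratio normalized to buffer and complex controls.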
* marks the source's active call; other numbers are inactive results; ? = inconclusive; . = not tested or not shown; ! = not confirmed by another sample; [ ] = dose if it differs, or a comment. An excerpt weighted towards active compounds, which were near 1.1% of everything screened. Unless noted, no stated cut-off is given here; in the data, active means activity change below about -65%; inconclusive means mostly about -30% to -63%; inactive means weaker than that.

SMILES | Mito fusion act | Six1-Eya2 inh | CtBP-E1A inh | uPA generation | MBNL1-CUG inh
O=C(Nc1cccc(-c2nc3ncccc3o2)c1)c1cc2ccccc2o1 | 13µM* | -27 | ? | 6% | -15%
CC(=O)Nc1cccc(C(=O)/C=C/c2ccc(F)cc2)c1 | -2% | -2 | 4 | -1% | 1%
Cc1cc(S(=O)(=O)Nc2cccnc2)c(C)s1 | 1% | 8 | 7 | -8% | -3%
c1ccc(-c2nn[nH]n2)nc1 | 2% | -87* | -72* | -6% | -5%
COc1ccccc1N1CCN(C(=O)c2sc3nc(C)nc(N4CCN(c5ccccn5)CC4)c3c2C)CC1 | 28µM* | ? | -24 | . | 8%
CCC/C=C/c1ccc(CN2C(C(C)C)C(=O)N(Cc3cn(CC4CCCCC4)nn3)CCS2(=O)=O)cc1 (stereo not given) | . | -8 | ? | . | .
COCCNC(=O)C1(C)CCCN(Cc2ccc(Cl)nc2)C1 (stereo not given) | . | -2 | 2 | . | .
Nc1ccn([C@@H]2O[C@H](C(=O)NCC(F)(F)F)[C@@H](O)[C@H]2O)c(=O)n1 | . | 1 | 6 | . | .
COc1cccc(NC(=O)c2cnn(-c3ccccc3)c2C)c1 | -8% | 3 | -3 | 10µM* | -11%
COc1ccc(/C(C)=N/Nc2ccc(F)cc2F)c(O)c1 | -11% | 1 | -73* | 1% | 0%
CCOC(=O)c1n[nH]n2c1nc(=S)c1ccccc12 | 14µM* | ? | -26 | 2% | 33%
COc1ccc(CCN2C(=O)CCC3=C2CCCC3=O)cc1OC | . | -2 | 3 | . | .
O=[N+]([O-])c1nn(-c2ccc3c(c2)OCCO3)n(O)c1=NC1CCCCC1 | 13µM* | ? | ? | -12% | ?
CCC(O)(CC)C(=O)N/N=C/c1cc(Br)cc(Br)c1O | 12% | ? | ? | -1% | 16%
O=C1CSCc2nc3ccccc3n21 | . | 2 | -1 | 3% | .
O=C(NNC(=O)c1ccccc1Cl)c1cccs1 | 3% | 1 | 0 | 6% | -10%
O=C(Nc1cc(F)ccc1F)c1cc2nc(-c3ccco3)cc(C(F)(F)Cl)n2n1 | -6% | . | . | . | .
CN1CCc2c(sc3c2C(=O)NC(c2ccccn2)N3)C1 (stereo not given) | -2% | -67* | ? | 0% | ?
O=C(NCCCNC(=O)c1cncc(O)c1)c1cncc(O)c1 | 0% | 0 | . | 1% | -10%
Cc1ccc(-n2nnc(-c3nccs3)n2)cc1 | -10% | 10 | 6 | 2.2µM* | -3%
COc1ccc2c(c1OC)C(=O)N1N=C(c3ccc(Br)cc3)CC21 (stereo not given) | 16µM* | 2 | 4 | 0% | 24%
COc1ccccc1NC1=C(NC(C)=O)C(=O)c2ccccc2C1=O | ? | -4 | 1 | 13µM* | ?
COc1ccc(-c2cc(C(F)(F)F)c3c(n2)sc2c(O)cc(=O)[nH]c23)c(OC)c1 | 0% | ? | ? | 2% | .
CCOc1cc(NC(=O)c2cccs2)c(OCC)cc1NC(=O)CCC(=O)NCc1ccccn1 | 2% | 8 | 3 | 6% | 1%
Cc1[nH]n(-c2ccccc2)c(=O)c1/C=N\NC(=O)C1COc2ccccc2O1 (stereo not given) | -5% | -89* | -81* | -12% | -12%
SMILES | Mito fusion act | Six1-Eya2 inh | CtBP-E1A inh | uPA generation | MBNL1-CUG inh
O=C(NCc1cccnc1)c1ccc(-c2ccc(Cl)cc2)o1 | 5% | -18 | . | -15% | 16%
Cc1[nH]c(=O)[nH]c(=O)c1/C=N/NC(=O)[C@@H](NC(=O)OC(C)(C)C)C(C)C | -12% | -13 | -25 | -6% | -3%
C=CCc1c(C)nc(C)nc1N/N=C/c1ccccc1O | -5% | -81* | -92* | -7% | ?
COCCn1c(C)cc(C(=O)COC(=O)c2ccccc2Br)c1C | -4% | -16 | . | 2.5µM* | -5%
CCNC(=S)N=Nc1c(O)[nH]c2ccc([N+](=O)[O-])cc12 | -2% | -84* | -87* | 0% | .
Cc1ccc(Nc2c(-c3ccccn3)nc3ccc(C)cn23)cc1 | -4% | -93* | . | 6.3µM* | 50%
N#C/C(=C/c1ccccc1[N+](=O)[O-])c1nc(C2CC2)cs1 | ? | -29 | ? | 4% | ?
COc1ccc(N=Nc2cnc(C)nc2-c2ccccc2)cc1 | 10% | ? | -29 | 19% | 22%
Cc1c(C(=O)O)cccc1-c1ccc(/C=N/Nc2ccc(Br)cc2)o1 | 20µM* | -14 | -14 | -1% | 15%
CC(C)C[C@@H](COCc1ccc([N+](=O)[O-])cc1)N1CCN(C(=O)c2ccc(C(F)(F)F)cc2)CCC1=O | . | -69* | -90* | . | .
COc1ccccc1Cc1c(-c2ccc(C#N)cc2)nc2c(C)cc(Br)cn12 | . | 1 | 4 | . | .
N[C@H](C(=O)O)[C@H](Cc1ccccc1)C(=O)O | 1% | . | . | . | .
COc1ccc(NC(=O)C2CCCN(c3cnccn3)C2)cc1 (stereo not given) | 10% | 2 | . | -10% | -7%
COc1ccc(NC(=O)/C=C/c2ccc(Cl)cc2)cc1 | 5.2µM* | . | . | . | .
Cc1cc(NC(=O)c2ccc(Cn3nc(C)c(Br)c3C)o2)no1 | -5% | -70* | -29 | 1% | 0%
CC1=C(C)C(=O)C(CCCCC#CCCCC#CCO)=C(C)C1=O | 18µM*! | 0 | ? | -20% | 2%
O=C(N/N=C/c1cc(Br)cc(Br)c1O)c1cccc(S(=O)(=O)N2CCOCC2)c1 | 17% | -70* | -94* | 5% | -4%
CCOC(=O)[C@]12CCC=C1N(Cc1ccco1)C(=O)[C@H](CC(=O)N1CCCC1)C2 | . | 2 | -2 | . | .
O=C(CCc1ccccc1O)N/N=C/c1ccc(Sc2cccc3cccnc23)o1 | 6% | -88* | -92* | 1% | 15%
CC(OC(=O)c1ccc2ccccc2c1)C(=O)N(C)Cc1ccccc1 (stereo not given) | 20% | 1 | -12 | ? | .
CC(C)(C)c1ccccc1OCC(=O)Nc1ccccc1C(=O)NCc1cccnc1 | 16µM* | -3 | 0 | 12% | -4%
CNC(=O)c1nn(C)c(=O)[nH]c1=O | . | 1 | -6 | 2% | .
COc1cc(/C=C(\C#N)c2[nH]nc(N)c2C#N)cc(OC)c1O | 0% | ? | -67* | 0% | ?
COc1ccc(-n2nc3ccc(N)cc3n2)cc1 | . | -2 | -2 | . | .
COc1ccc(N=Cc2cc(Cc3ccccc3Cl)cc([N+](=O)[O-])c2O)cc1OC | 8% | -1 | . | 5% | 3%
